Measured values reported in the supplement of paper PMC9262897, “Low-cost anti-mycobacterial drug discovery using engineered E. coli” (Nature Communications, 2022).
Where a name gives a salt, the structure may show the parent alone. ± gives the standard deviation of the averaged measurements.

Columns and labels:
Assay in all cases: growth (OD600 after 10 h); higher = more growth (less inhibition)
[1] = test system: E. coli TESEC Alr+ wild-type control; settings: compound 0.1 mM; raw OD600 reference: median of DMSO wells 0.241, cell-free background 0.041
Protocol: (§1)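 TESEC Mtb Alr E. coli, or the Alr+ wild-type control, in 384-well plates with Prestwick library compounds at 0.1 mM and 1% DMSO, across arabinose induction levels of 1E3 to 1E7 nM. Growth is read as OD600 after 10 h at 37 °C in triplicate biological replicates.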

E. coli TESEC Mtb Alr [2] = settings: compound 0.1 mM
Protocol: as §1

E. coli TESEC Mtb Asd = settings: compound 0.1 mM
Protocol: (§2)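 TESEC E. coli strains in which the native enzyme is deleted and replaced by arabinose-inducible Mtb Asd, DapB, CysH or TrpD, each grown in its selective medium. Strains were screened against the Prestwick library at 0.1 mM and 1% DMSO in 384-well format at low and high arabinose induction. Growth is read as OD600 after 10 h in triplicate.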

E. coli TESEC Mtb DapB = settings: compound 0.1 mM
Protocol: as §2

[3] = test system: E. coli TESEC Alr+ wild-type control; settings: compound 0.1 mM; raw OD600 reference: median of DMSO wells 0.49, cell-free background 0.052
Protocol: (§3)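 TESEC Mtb Alr E. coli (ΔaraC ΔtolC ΔentC Δalr ΔdadX, arabinose-inducible Mtb Alr) or the Alr+ wild-type control strain, grown in defined M9-fructose medium without D-alanine in 96-well plates with Prestwick library compounds at 0.1 mM and 1% DMSO. Low Alr induction is 0.1 µM arabinose and high induction is 10 mM arabinose.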

E. coli TESEC Mtb Alr [4] = settings: compound 0.1 mM; remark: listed apart in the source
Protocol: as §3

[5] = arabinose 1000 nM, raw OD600 reference: median of DMSO wells 0.294, cell-free background 0.041
[6] = arabinose 10000 nM, raw OD600 reference: median of DMSO wells 0.264, cell-free background 0.041
[7] = arabinose 100000 nM, raw OD600 reference: median of DMSO wells 0.201, cell-free background 0.041
[8] = arabinose 1000000 nM, raw OD600 reference: median of DMSO wells 0.193, cell-free background 0.041
[9] = arabinose 10000000 nM, raw OD600 reference: median of DMSO wells 0.146, cell-free background 0.041
[10] = arabinose induction (level): High, raw OD600 reference: median of DMSO wells 0.331, cell-free background 0.041
[11] = arabinose induction (level): Low, raw OD600 reference: median of DMSO wells 0.417, cell-free background 0.041
[12] = arabinose induction (level): High, raw OD600 reference: median of DMSO wells […], cell-free background 0.041
[13] = arabinose induction (level): Low, raw OD600 reference: median of DMSO wells 0.227, cell-free background 0.041
[14] = arabinose 100 nM, raw OD600 reference: median of DMSO wells 0.413, cell-free background 0.052
[15] = arabinose 10000000 nM, raw OD600 reference: median of DMSO wells […], cell-free background 0.052

SMILES	growth [1]	growth (E. coli TESEC Mtb Alr [2]; [5])	growth (E. coli TESEC Mtb Alr [2]; [6])	growth (E. coli TESEC Mtb Alr [2]; [7])	growth (E. coli TESEC Mtb Alr [2]; [8])	growth (E. coli TESEC Mtb Alr [2]; [9])	growth (E. coli TESEC Mtb Asd; [10])	growth (E. coli TESEC Mtb Asd; [11])	growth (E. coli TESEC Mtb DapB; [12])	growth (E. coli TESEC Mtb DapB; [13])	growth [3]	growth (E. coli TESEC Mtb Alr [4]; [14])	growth (E. coli TESEC Mtb Alr [4]; [15])
Clc1cccc(Cl)c1NC1=NCCN1 [Clonidine hydrochloride]	0.245 ± 0.01	0.289 ± 0.0065	0.261 ± 0.0058	0.201 ± 0.023	0.173 ± 0.0049	0.145 ± 0.011	0.377 ± 0.03	0.422 ± 0.016	0.195 ± 0.012	0.26 ± 0.034	0.462 ± 0.014	0.407 ± 0.013	0.375 ± 0.017
COC(=O)C1=C(C)NC(C)=C(C(=O)OCC(C)C)C1c1ccccc1[N+](=O)[O-] (centres undefined) [Nisoldipine]	0.0411 ± 0.00044	0.189 ± 0.022	0.1989 ± 0.0016	0.133 ± 0.0061	0.101 ± 0.011	0.112 ± 0.0029	0.0578 ± 0.0013	0.0593 ± 0.0039	0.122 ± 0.0061	0.114 ± 0.0044	0.433 ± 0.007	0.386 ± 0.0062	0.223 ± 0.012
Nc1nc(=O)n([C@@H]2CS[C@H](CO)O2)cc1F [(-)-Emtricitabine]	0.238 ± 0.0098	0.285 ± 0.0065	0.248 ± 0.0044	0.254 ± 0.061	0.172 ± 0.0027	0.147 ± 0.005	0.291 ± 0.092	0.419 ± 0.09	0.192 ± 0.024	0.218 ± 0.011	0.572 ± 0.0088	0.412 ± 0.0087	0.337 ± 0.012
O=C(O)c1cccnc1Nc1cccc(C(F)(F)F)c1 [Niflumic acid]	0.113 ± 0.0057	0.0693 ± 0.0078	0.0488 ± 0.00046	0.145 ± 0.002	0.06687 ± 0.00065	0.099 ± 0.0016	0.15 ± 0.022	0.16 ± 0.018	0.172 ± 0.0053	0.209 ± 0.022	0.206 ± 0.046	0.244 ± 0.066	0.0999 ± 0.0073
CC(=O)S[C@@H]1CC2=CC(=O)CC[C@]2(C)[C@H]2CC[C@@]3(C)[C@@H](CC[C@@]34CCC(=O)O4)[C@H]12 [Spironolactone]	0.121 ± 0.0068	0.0986 ± 0.051	0.0753 ± 0.0019	0.0921 ± 0.027	0.06897 ± 0.00051	0.112 ± 0.0019	0.167 ± 0.021	0.313 ± 0.041	0.1363 ± 0.001	0.178 ± 0.018		0.389 ± 0.026	0.0959 ± 0.016
Clc1cnccn1 [2-Chloropyrazine]	0.241 ± 0.011	0.03733 ± 0.00025	0.0408 ± 0.0011	0.11 ± 0.0059	0.112 ± 0.0027	0.196 ± 0.0073	0.245 ± 0.034	0.307 ± 0.049	0.231 ± 0.013	0.254 ± 0.025		0.4217 ± 0.0015	0.325 ± 0.0083
CCCCCN(C)CCC(O)(P(=O)(O)O)P(=O)(O)O [Ibandronate sodium]	0.245 ± 0.0075	0.287 ± 0.01	0.25 ± 0.0058	0.196 ± 0.011	0.182 ± 0.0036	0.131 ± 0.0067	0.364 ± 0.022	0.448 ± 0.015	0.206 ± 0.0027	0.232 ± 0.035		0.422 ± 0.01	0.358 ± 0.014
Cc1onc(-c2c(F)cccc2Cl)c1C(=O)N[C@@H]1C(=O)N2[C@@H]1SC(C)(C)[C@@H]2C(=O)O [Flucloxacillin sodium]	0.228 ± 0.0096	0.2863 ± 0.0017	0.26 ± 0.0097	0.186 ± 0.022	0.172 ± 0.006	0.136 ± 0.0023	0.265 ± 0.056	0.432 ± 0.059	0.196 ± 0.0025	0.259 ± 0.034	0.496 ± 0.053	0.412 ± 0.015	0.33 ± 0.021
CC(C)(C)CC(C)(C)c1ccc(OCOCCOCCO)c(Cc2cc(C(C)(C)CC(C)(C)C)cc(Cc3cc(C(C)(C)CC(C)(C)C)ccc3OCOCCOCCO)c2OCOCCOCCO)c1 [Tyloxapol]	0.341 ± 0.018	0.323 ± 0.0088	0.256 ± 0.0056	0.455 ± 0.027	0.171 ± 0.0031	0.261 ± 0.032	0.475 ± 0.018	0.509 ± 0.0063	0.217 ± 0.018	0.261 ± 0.033	0.4593 ± 0.0043	0.418 ± 0.016	0.4093 ± 0.0033
CC(C)N1CCN(c2ccc(OCC3COC(Cn4cncn4)(c4ccc(Cl)cc4Cl)O3)cc2)CC1 (centres undefined) [Terconazole]	0.193 ± 0.011	0.266 ± 0.023	0.266 ± 0.0048	0.23 ± 0.022	0.205 ± 0.0063	0.15383 ± 0.00015	0.252 ± 0.021	0.397 ± 0.14	0.198 ± 0.0065	0.223 ± 0.011	0.462 ± 0.031	0.412 ± 0.014	0.315 ± 0.019
Cn1c([N+](=O)[O-])cnc1COC(N)=O [Ronidazole]	0.226 ± 0.0055	0.296 ± 0.007	0.27 ± 0.0076	0.161 ± 0.0087	0.149 ± 0.0036	0.164 ± 0.0025	0.241 ± 0.036	0.338 ± 0.016	0.187 ± 0.0036	0.253 ± 0.031	0.458 ± 0.0079	0.4333 ± 0.0022	0.285 ± 0.011
O=C(O)c1ccccc1OP(=O)(O)O [Fosfosal]	0.242 ± 0.0067	0.292 ± 0.017	0.266 ± 0.0057	0.192 ± 0.026	0.198 ± 0.0055	0.137 ± 0.0018	0.349 ± 0.051	0.424 ± 0.097	0.21 ± 0.017	0.239 ± 0.0092	0.561 ± 0.049	0.405 ± 0.01	0.366 ± 0.0071
CC(N)C12CC3CC(CC(C3)C1)C2 (centres undefined) [Rimantadine Hydrochloride]	0.228 ± 0.0089	0.293 ± 0.0047	0.2629 ± 0.0005	0.207 ± 0.025	0.18 ± 0.0024	0.151 ± 0.006	0.209 ± 0.019	0.497 ± 0.07	0.195 ± 0.021	0.232 ± 0.025	0.583 ± 0.077	0.407 ± 0.009	0.345 ± 0.011
NC1CCN(c2nc3c(cc2F)c(=O)c(C(=O)O)cn3-c2ccc(F)cc2F)C1 (centres undefined) [Tosufloxacin hydrochloride]	0.0572 ± 0.0069	0.048 ± 0.0026	0.0491 ± 0.00026	0.0552 ± 0.0018	0.0452 ± 0.0008	0.0575 ± 0.0043	0.054 ± 0.01	0.0575 ± 0.0039	0.05407 ± 0.0005	0.0526 ± 0.0037	0.0604 ± 0.0041	0.05307 ± 0.00025	0.0578 ± 0.0027
CCn1nc(C(=O)O)c(=O)c2cc3c(cc21)OCO3 [Cinoxacin]	0.0813 ± 0.0028	0.0736 ± 0.006	0.0622 ± 0.0033	0.089 ± 0.0035	0.108 ± 0.0017	0.139 ± 0.0015	0.335 ± 0.024	0.244 ± 0.035	0.211 ± 0.013	0.212 ± 0.0088		0.0933 ± 0.016	0.0712 ± 0.0049
CCOc1ccc2ccccc2c1C(=O)N[C@@H]1C(=O)N2[C@@H]1SC(C)(C)[C@@H]2C(=O)O [Nafcillin sodium salt monohydrate]	0.236 ± 0.0097	0.303 ± 0.011	0.257 ± 0.014	0.203 ± 0.0041	0.188 ± 0.01	0.138 ± 0.0027	0.43 ± 0.048	0.439 ± 0.043	0.183 ± 0.007	0.22 ± 0.0024	0.6426 ± 0.0049	0.403 ± 0.013	0.343 ± 0.016
